Records with an inconclusive call do not appear. Where a call stands in place of a potency, no number is given. Active and inactive are the calls of the source. Calls follow the shape of the dose curve; as a rule, active = well fitted cell-killing curve with a large enough effect in the repeat runs; inconclusive = weak or mixed curves, or effect the other way; inactive = flat fitted curve, though single readings scatter.
Assays:
[1] = cAMP Responsive Elements (CRE) small molecule antagonists, cell-based qHTS assay: qHTS cell viability counter screen (AID 2060913); also: nearly all actives have a fitted effect of over 40% in size
Method in brief: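 HEK293T CRE-bla, 2,000 cells/well, 18 h preincubation; cpd in DMSO + NKH477 0.25 uM final, 3 h 37 C/5% CO2; LiveBLAzer 2 h RT, then CellTiter-Glo 30 min RT, luminescence.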

[2] = cAMP Responsive Elements (CRE) small molecule agonists, cell-based qHTS assay: qHTS cell viability counter screen (AID 2060914); also: nearly all actives have a fitted effect of over 50% in size
Method in brief: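 Cytotoxicity was measured as ATP luminescence (CellTiter-Glo, 30 min at room temperature) in the same wells as the CRE-bla FRET read-out. HEK293T CRE-bla cells had 3 h compound exposure at 37C/5% CO2.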

SMILES	Potency [1]	Potency [2]
O=C1NC(c2ccccc2)(c2ccccc2)C(=O)N1COP(=O)(O)O	inactive	inactive
C[C@]12CC[C@@H]3c4ccc(O)cc4CC[C@H]3[C@@H]1CC[C@H]2O	inactive	inactive
Oc1cccc(O)c1O	inactive	inactive
CN1C(=O)CC[C@H]1c1cccnc1	inactive	inactive
O=c1cc(-c2ccc(O)cc2)oc2cc(O)cc(O)c12	inactive	inactive

From PubChem BioAssay (Tox21)
